Measured values taken from a collection of fitness landscapes (doi:10.1016/j.celrep.2020.107928).
Over roughly 81,000 sequences, “one-hybrid fitness for binding parS DNA” has its median near -0.17; the highest 2% begin near 0.51. The sample holds the highest values, similar sequences and a random draw of the others, so the mix is not that of the screen.

B1: Caulobacter ParB omega fusion; a variant is named by its letters at X, in order, B8GW30 (parent)
chain: MESVVVGEPGMSEGRRGLGRGLSALLGEVDAAPAQAPGEQLGGSREAPIEILQRNPDQPRRTFREEDLEDLSNSIREKGVLQPILVRPSPDTAGEYQIVAGERAWRAAQRAGLKTVPIMVRELDDLAVLEIGIIENVQRADLNVLEEALSYKVLMEKFERTQENIAQTIGKSXSHVANXMRLLXLPDEVQSYLVSGELTAXHARAIAAAADPVALAKQIIEGGLSVRETEALARKAPNLSAGKSKGGRPPRVKDTDTQALESDLSSVLGLDVSIDHRGSTGTLTITYATLEQLDDLCNRLTRGI

Variants of: B1
Experiment: one-hybrid fitness for binding parS DNA (scaled: cognate 1, non-cognate 0); higher = stronger binding
Conditions: with parS DNA site
How it was run: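 Bacterial one-hybrid selection in E. coli USO rpoZ- hisB- pyrF- with a HIS3 reporter carrying the site 19 bp from the promoter, screening Caulobacter ParB libraries with four specificity codons randomised (NNS). Cells grew 48 hours at 37°C on M9-minus-histidine plus 0.1 mM IPTG and 5 mM 3-AT. Plasmids before and after selection were Illumina-sequenced, three replicate libraries pooled, and variants under 10 reads dropped. Fitness is the log change in variant-to-wild-type read ratio, rescaled to cognate 1, non-cognate 0.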
With PKIS the “one-hybrid fitness for binding parS DNA” value was ≤ 0.2.
EFPF was tested, and the “one-hybrid fitness for binding parS DNA” value was ≤ 0.2.
In the case of DVWS, the “one-hybrid fitness for binding parS DNA” value is reported as ≤ 0.2.
For NFYC, the “one-hybrid fitness for binding parS DNA” value was ≤ 0.2.
In the case of DMTG, the “one-hybrid fitness for binding parS DNA” value is reported as ≤ 0.2.
With RGAP the “one-hybrid fitness for binding parS DNA” value was ≤ 0.2.
With RGRD the “one-hybrid fitness for binding parS DNA” value was ≤ 0.2.
RGRP was tested, and the “one-hybrid fitness for binding parS DNA” value was ≤ 0.2.
With RGYD the “one-hybrid fitness for binding parS DNA” value was ≤ 0.2.
With RGRS the “one-hybrid fitness for binding parS DNA” value was 0.932.
With RGYS the “one-hybrid fitness for binding parS DNA” value was 0.586.
For RGPS, the “one-hybrid fitness for binding parS DNA” value was 0.336.
RGAT was tested, and the “one-hybrid fitness for binding parS DNA” value was 0.524.
With RGHS the “one-hybrid fitness for binding parS DNA” value was 0.73.
In the case of RGHH, the “one-hybrid fitness for binding parS DNA” value is reported as ≤ 0.2.
RGFT was tested, and the “one-hybrid fitness for binding parS DNA” value was 0.455.
For RGHD, the “one-hybrid fitness for binding parS DNA” value was ≤ 0.2.
With NMTN the “one-hybrid fitness for binding parS DNA” value was ≤ 0.2.
For HQTD, the “one-hybrid fitness for binding parS DNA” value was ≤ 0.2.
In the case of CKKK, the “one-hybrid fitness for binding parS DNA” value is reported as ≤ 0.2.
With SMHA the “one-hybrid fitness for binding parS DNA” value was ≤ 0.2.
With LLCV the “one-hybrid fitness for binding parS DNA” value was ≤ 0.2.
With RNEW the “one-hybrid fitness for binding parS DNA” value was ≤ 0.2.
With RGLS the “one-hybrid fitness for binding parS DNA” value was 0.65.
With RGLN the “one-hybrid fitness for binding parS DNA” value was ≤ 0.2.
RGLD was tested, and the “one-hybrid fitness for binding parS DNA” value was ≤ 0.2.
With GMLK the “one-hybrid fitness for binding parS DNA” value was ≤ 0.2.
TTDG was tested, and the “one-hybrid fitness for binding parS DNA” value was ≤ 0.2.
With RVPN the “one-hybrid fitness for binding parS DNA” value was ≤ 0.2.
For RVIC, the “one-hybrid fitness for binding parS DNA” value was 0.846.
For RVIH, the “one-hybrid fitness for binding parS DNA” value was ≤ 0.2.
In the case of RVPC, the “one-hybrid fitness for binding parS DNA” value is reported as 0.637.
In the case of RVIN, the “one-hybrid fitness for binding parS DNA” value is reported as 0.334.
RVPH was tested, and the “one-hybrid fitness for binding parS DNA” value was ≤ 0.2.
With HYPN the “one-hybrid fitness for binding parS DNA” value was ≤ 0.2.
For ITNM, the “one-hybrid fitness for binding parS DNA” value was ≤ 0.2.
For RDKT, the “one-hybrid fitness for binding parS DNA” value was ≤ 0.2.
For RSKT, the “one-hybrid fitness for binding parS DNA” value was 0.796.
With REKT the “one-hybrid fitness for binding parS DNA” value was 0.369.
For RSKK, the “one-hybrid fitness for binding parS DNA” value was ≤ 0.2.
With RPKT the “one-hybrid fitness for binding parS DNA” value was ≤ 0.2.
In the case of RCKT, the “one-hybrid fitness for binding parS DNA” value is reported as 0.748.
With PRHS the “one-hybrid fitness for binding parS DNA” value was ≤ 0.2.
In the case of MIYR, the “one-hybrid fitness for binding parS DNA” value is reported as ≤ 0.2.
VPKS was tested, and the “one-hybrid fitness for binding parS DNA” value was ≤ 0.2.
TLQM was tested, and the “one-hybrid fitness for binding parS DNA” value was ≤ 0.2.
In the case of RFMA, the “one-hybrid fitness for binding parS DNA” value is reported as 0.504.
For RSMA, the “one-hybrid fitness for binding parS DNA” value was 0.576.
For RYMA, the “one-hybrid fitness for binding parS DNA” value was 0.553.
For NTMA, the “one-hybrid fitness for binding parS DNA” value was ≤ 0.2.
For AYMA, the “one-hybrid fitness for binding parS DNA” value was ≤ 0.2.
With RRMA the “one-hybrid fitness for binding parS DNA” value was 0.809.
RTMA was tested, and the “one-hybrid fitness for binding parS DNA” value was 0.582.
With NRMA the “one-hybrid fitness for binding parS DNA” value was ≤ 0.2.
SYMA was tested, and the “one-hybrid fitness for binding parS DNA” value was ≤ 0.2.
DRMA was tested, and the “one-hybrid fitness for binding parS DNA” value was ≤ 0.2.
RWMA was tested, and the “one-hybrid fitness for binding parS DNA” value was 0.287.
DTMA was tested, and the “one-hybrid fitness for binding parS DNA” value was ≤ 0.2.
NGLP was tested, and the “one-hybrid fitness for binding parS DNA” value was ≤ 0.2.
In the case of DLGV, the “one-hybrid fitness for binding parS DNA” value is reported as ≤ 0.2.
In the case of QGYV, the “one-hybrid fitness for binding parS DNA” value is reported as ≤ 0.2.
In the case of HVLF, the “one-hybrid fitness for binding parS DNA” value is reported as ≤ 0.2.
In the case of IQVR, the “one-hybrid fitness for binding parS DNA” value is reported as ≤ 0.2.
In the case of RYHV, the “one-hybrid fitness for binding parS DNA” value is reported as ≤ 0.2.
WPYE was tested, and the “one-hybrid fitness for binding parS DNA” value was ≤ 0.2.
RRPL was tested, and the “one-hybrid fitness for binding parS DNA” value was ≤ 0.2.
With ALDW the “one-hybrid fitness for binding parS DNA” value was ≤ 0.2.
For VVHY, the “one-hybrid fitness for binding parS DNA” value was ≤ 0.2.
For RIMA, the “one-hybrid fitness for binding parS DNA” value was 0.6.
For RMMA, the “one-hybrid fitness for binding parS DNA” value was 0.643.
In the case of RKMA, the “one-hybrid fitness for binding parS DNA” value is reported as 0.54.
RGMA was tested, and the “one-hybrid fitness for binding parS DNA” value was 0.283.
In the case of RAMA, the “one-hybrid fitness for binding parS DNA” value is reported as 0.565.
In the case of RDMA, the “one-hybrid fitness for binding parS DNA” value is reported as ≤ 0.2.
For DVGK, the “one-hybrid fitness for binding parS DNA” value was 0.252.
In the case of PLIV, the “one-hybrid fitness for binding parS DNA” value is reported as ≤ 0.2.
For KHAR, the “one-hybrid fitness for binding parS DNA” value was ≤ 0.2.
MMTD was tested, and the “one-hybrid fitness for binding parS DNA” value was ≤ 0.2.
In the case of HGPW, the “one-hybrid fitness for binding parS DNA” value is reported as ≤ 0.2.
In the case of CYVF, the “one-hybrid fitness for binding parS DNA” value is reported as ≤ 0.2.
For NKSN, the “one-hybrid fitness for binding parS DNA” value was ≤ 0.2.
In the case of THAA, the “one-hybrid fitness for binding parS DNA” value is reported as ≤ 0.2.
With HRMC the “one-hybrid fitness for binding parS DNA” value was 0.225.
For YECR, the “one-hybrid fitness for binding parS DNA” value was ≤ 0.2.
With PLHI the “one-hybrid fitness for binding parS DNA” value was ≤ 0.2.
With EKSD the “one-hybrid fitness for binding parS DNA” value was ≤ 0.2.
With KREK the “one-hybrid fitness for binding parS DNA” value was ≤ 0.2.
With QAYP the “one-hybrid fitness for binding parS DNA” value was ≤ 0.2.
PIYC was tested, and the “one-hybrid fitness for binding parS DNA” value was ≤ 0.2.
For RCMA, the “one-hybrid fitness for binding parS DNA” value was 0.609.
For RNMA, the “one-hybrid fitness for binding parS DNA” value was 0.47.
In the case of RLMA, the “one-hybrid fitness for binding parS DNA” value is reported as 0.613.
With RHMA the “one-hybrid fitness for binding parS DNA” value was 0.503.
In the case of RPMA, the “one-hybrid fitness for binding parS DNA” value is reported as ≤ 0.2.
For VSPG, the “one-hybrid fitness for binding parS DNA” value was ≤ 0.2.
With TMCY the “one-hybrid fitness for binding parS DNA” value was ≤ 0.2.
With DQLR the “one-hybrid fitness for binding parS DNA” value was ≤ 0.2.
For RRIF, the “one-hybrid fitness for binding parS DNA” value was ≤ 0.2.
With RRID the “one-hybrid fitness for binding parS DNA” value was ≤ 0.2.
With RRIT the “one-hybrid fitness for binding parS DNA” value was 0.693.
In the case of RRPT, the “one-hybrid fitness for binding parS DNA” value is reported as 0.761.
In the case of RRPP, the “one-hybrid fitness for binding parS DNA” value is reported as ≤ 0.2.
For RRPH, the “one-hybrid fitness for binding parS DNA” value was ≤ 0.2.
DSHR was tested, and the “one-hybrid fitness for binding parS DNA” value was ≤ 0.2.
For CMQS, the “one-hybrid fitness for binding parS DNA” value was ≤ 0.2.
For SCFI, the “one-hybrid fitness for binding parS DNA” value was ≤ 0.2.
With RRRQ the “one-hybrid fitness for binding parS DNA” value was ≤ 0.2.
RRNF was tested, and the “one-hybrid fitness for binding parS DNA” value was ≤ 0.2.
With RRLH the “one-hybrid fitness for binding parS DNA” value was ≤ 0.2.
With RRNQ the “one-hybrid fitness for binding parS DNA” value was ≤ 0.2.
With RRRF the “one-hybrid fitness for binding parS DNA” value was ≤ 0.2.
For RRSM, the “one-hybrid fitness for binding parS DNA” value was 0.364.
With RRLP the “one-hybrid fitness for binding parS DNA” value was ≤ 0.2.
For RRRC, the “one-hybrid fitness for binding parS DNA” value was 0.634.
RRNC was tested, and the “one-hybrid fitness for binding parS DNA” value was 0.615.
In the case of RRLC, the “one-hybrid fitness for binding parS DNA” value is reported as 0.669.
RRSF was tested, and the “one-hybrid fitness for binding parS DNA” value was ≤ 0.2.
With RRSC the “one-hybrid fitness for binding parS DNA” value was 0.596.
With LYTA the “one-hybrid fitness for binding parS DNA” value was ≤ 0.2.
With EYRT the “one-hybrid fitness for binding parS DNA” value was ≤ 0.2.
With PNAE the “one-hybrid fitness for binding parS DNA” value was ≤ 0.2.
HFHS was tested, and the “one-hybrid fitness for binding parS DNA” value was ≤ 0.2.
For VVVF, the “one-hybrid fitness for binding parS DNA” value was ≤ 0.2.
PGKV was tested, and the “one-hybrid fitness for binding parS DNA” value was ≤ 0.2.
In the case of GQNG, the “one-hybrid fitness for binding parS DNA” value is reported as ≤ 0.2.
With PYHE the “one-hybrid fitness for binding parS DNA” value was ≤ 0.2.
In the case of FDPI, the “one-hybrid fitness for binding parS DNA” value is reported as ≤ 0.2.
In the case of RFFL, the “one-hybrid fitness for binding parS DNA” value is reported as ≤ 0.2.
For AVTF, the “one-hybrid fitness for binding parS DNA” value was ≤ 0.2.
In the case of CQAV, the “one-hybrid fitness for binding parS DNA” value is reported as ≤ 0.2.
For NQES, the “one-hybrid fitness for binding parS DNA” value was ≤ 0.2.
For RRYC, the “one-hybrid fitness for binding parS DNA” value was 0.63.
With RRDC the “one-hybrid fitness for binding parS DNA” value was 0.701.
With RRCF the “one-hybrid fitness for binding parS DNA” value was ≤ 0.2.
With RRCH the “one-hybrid fitness for binding parS DNA” value was ≤ 0.2.
DRYC was tested, and the “one-hybrid fitness for binding parS DNA” value was ≤ 0.2.
In the case of RRCC, the “one-hybrid fitness for binding parS DNA” value is reported as 0.619.
For NRYC, the “one-hybrid fitness for binding parS DNA” value was ≤ 0.2.
For RRDR, the “one-hybrid fitness for binding parS DNA” value was ≤ 0.2.
With RRDQ the “one-hybrid fitness for binding parS DNA” value was ≤ 0.2.
With LWSC the “one-hybrid fitness for binding parS DNA” value was ≤ 0.2.
In the case of LRPV, the “one-hybrid fitness for binding parS DNA” value is reported as ≤ 0.2.
With PQAG the “one-hybrid fitness for binding parS DNA” value was ≤ 0.2.
In the case of ETTN, the “one-hybrid fitness for binding parS DNA” value is reported as ≤ 0.2.
For QYKG, the “one-hybrid fitness for binding parS DNA” value was ≤ 0.2.
CTWT was tested, and the “one-hybrid fitness for binding parS DNA” value was ≤ 0.2.
With MGFG the “one-hybrid fitness for binding parS DNA” value was ≤ 0.2.
With GQDP the “one-hybrid fitness for binding parS DNA” value was ≤ 0.2.
EEAD was tested, and the “one-hybrid fitness for binding parS DNA” value was ≤ 0.2.
For RRAT, the “one-hybrid fitness for binding parS DNA” value was 0.562.
For RRFK, the “one-hybrid fitness for binding parS DNA” value was ≤ 0.2.
In the case of RRAF, the “one-hybrid fitness for binding parS DNA” value is reported as ≤ 0.2.
With RRFQ the “one-hybrid fitness for binding parS DNA” value was ≤ 0.2.
